Our source for the INHIBITION values is ChEMBL document CHEMBL4513216, “Probing the Open Global Health Chemical Diversity Library for Multistage-Active Starting Points for Next-Generation Antimalarials” (ACS Infect Dis, 2020).

Hit rate of the full screen: of about 69,000 compounds, about 8,600 (12%) showed an effect of 50% or more. Shown is part of a subset that was picked to be rich in strong results.

This assay has as its system Plasmodium berghei. The assay is described as follows: Screen against P. berghei liver stage (PbLuc), transformed with Luciferase, at 10uM. Format: functional, HepG2. The conditions noted are these: tested at 10 uM.
Regarding `O=C(Cn1cc(Cl)cn1)N1CCNC1=O`, the INHIBITION is 45.9%.
To `O=C(c1c[nH]cn1)N1CCOCC2(C1)CN(c1ccccc1)C(=O)CO2` (stereo unspecified) belongs 8.52%; to `O=C1NC(c2ccccc2)=N[C@@]12CC[C@@H]1CN(S(=O)(=O)C3CC3)C[C@@H]12`, 76.4%.
Regarding `CCc1noc(CN2CCCC(Cn3nc(C)nc3C)C2)n1` (stereo unspecified), the INHIBITION is 18.2%.
Under `CC(C)CCn1c(=O)n(CCn2cccc2)c2cc(C(=O)O)cnc21` stands 36.7%; under `COc1c(C2CCCN2C(=O)c2cscn2)c(C)nn1C` (stereo unspecified), 38.8%.
To `CCn1cc2c(n1)CN(Cc1ccoc1)CC2COCC1CC1` (stereo unspecified) belongs 9.54%; to `Cc1cccc(NC(=O)c2[nH]nc(C(C)C)c2Br)n1`, 65%.
For `O=C(c1cnccn1)N1CCN2C[C@H](OCc3ccccc3)C[C@H]2C1`, the INHIBITION is reported as 11%.
Under `COCc1nn(CC2CC2)c2c1CN(Cc1cccs1)CC2` stands -97.2%.
Turning to `COc1ccc(-c2ccnc3nc(N4CCCCC4)[nH]c(=O)c23)cc1`, the INHIBITION came to 30.8%.
To `COc1ccc(COCC(O)CNC(=O)Cc2ccc(C)cc2)cc1` (stereo unspecified) belongs 11.2%; to `CC(Cc1ccco1)NC(=O)Nc1cccnc1` (stereo unspecified), -10.1%.
Under `Cc1ccc(CN2CCOCC3(CCN(Cc4cccs4)C3)C2)o1` (stereo unspecified) stands -34%; under `CN1CCc2nc(C3CCN(C(=O)CCC4CCCC4)CC3)ncc2C1`, 85.9%; under `CCN(Cc1ccncc1)c1nc(C)nc2oc(C)nc12`, 40.6%.
Turning to `CNC(=O)[C@@H]1C[C@@H](n2cc(-c3ccc(Cl)cc3)nn2)CN1`, the INHIBITION is listed as 43.9%.
To `CNc1ccc(CC2CCCN(C(=O)c3cnccn3)C2)nn1` (stereo unspecified) belongs 32.3%; to `O=C(CC1CCCC1)Nc1ccc(-n2cc(Cl)cn2)nc1`, -18.8%; to `CCn1ncnc1CN1CCc2[nH]cnc2C1CCc1ccccc1` (stereo unspecified), 1.94%.
To `CC(c1cccc(S(N)(=O)=O)c1)N(C)CCc1ccccc1` (stereo unspecified) belongs 33.6%; to `Cn1nc(Br)c2c(NCCN)ncnc21`, 15.7%.
Take `CC(C)c1nc(C2CCCN(C(=O)CCc3cscn3)C2)no1` (stereo unspecified): the INHIBITION amounted to -43.5%.
To `Cc1ccc(CC(=O)N2CCCC(c3cc(C(N)=O)[nH]n3)C2)cn1` (stereo unspecified) belongs 39.35%; to `c1csc(CN2CCn3c(Cn4cncn4)cnc3C2)c1`, 20.6%; to `O=C(C1CC1)N1CCN(Cc2coc(-c3ccc(Cl)cc3)n2)CC1`, 76.1%.
Under `Cc1ccc(C(=O)N2C[C@@H](OCc3cccnc3)[C@H]3OCCC[C@H]32)o1` stands 10.6%; under `CC(=O)N1CCC2(CC1)COC(COCc1ccccn1)C2` (stereo unspecified), 14.6%.
For the compound `CN(CC(C)(CO)CO)C(=O)Nc1cc(F)cc(F)c1`, the INHIBITION was 18.9%.
For `O=C(CC1CCC2(CC1)CCN(Cc1ccncc1)CC2)N1CCCC1`, the INHIBITION is -15.2%.
As to `CCCS(=O)(=O)NC(C)C(=O)NCc1ccnc(N2CCCC2)c1` (stereo unspecified), the INHIBITION was found to be 14.4%.
For the compound `CN(Cc1cnn(C)c1)C1CCCN(Cc2noc(C3CC3)n2)C1` (stereo unspecified), the INHIBITION was 14.9%.
To `O=C(c1sccc1Cl)N1CCC(Cn2cc(CO)nn2)CC1` belongs 10.7%; to `Nc1cc(N2CCCC(COc3ccc(F)cc3)C2)nc(N)n1` (stereo unspecified), 79.5%; to `Cc1ccc(S(=O)(=O)NC2CNC(=O)C2)cc1C` (stereo unspecified), 38.5%.
To `Cc1ccoc1C(=O)N1CC[C@@]2(C[C@H](NS(C)(=O)=O)CCO2)C1` belongs 18.5%; to `c1ccc2nc(N3CCCCC3)c(NCc3nnc4n3CCC4)nc2c1`, 0.897%.
Consider `O=C(Cc1cccnc1)N1CCC2(CC1)CCN(C1CCOCC1)C2`, for which the INHIBITION was determined as -3.19%.
As to `CCc1nc(CN2CCCC(NCc3nc4ccccc4o3)C2)no1` (stereo unspecified), the INHIBITION is reported as -21.7%.
Take `Cc1cc(C)cc(CN2CCN(Cc3ccc4nonc4c3)CC2=O)c1`: the INHIBITION was 37.6%.
For the compound `COCc1nc(C(=O)NS(=O)(=O)c2ccc(Cl)cc2F)cs1`, the INHIBITION was -64.25%.
To `CC(=O)N1CCCC1c1ccc(CN2CCOCC2)cn1` (stereo unspecified) belongs 35.625%; to `O=C1[C@@H]2CC[C@@H](CN(c3ncnc4ccsc34)C2)N1CC1CC1`, 78.9%; to `CCN(Cc1noc(C(C)(C)C)n1)Cc1ccc(C#N)cc1F`, 28%.
Under `CC1CN(C)c2ccccc2CN1CCn1cncn1` (stereo unspecified) stands 38%; under `CC(C)CS(=O)(=O)N1C[C@@H]2C[C@H](C(=O)Nc3cccnc3)[C@H](C1)O2`, -10.3%.
Under `CN(C)c1nccc(N2CCO[C@H]3CN(Cc4nccn4C)C[C@H]32)n1` stands 80.2%; under `O=C1CCCN1CCCNCc1cc(O)c2cccc(Cl)c2n1`, -13.4%.
For `Cc1cccc(C(=O)N2CC[C@@H]3[C@H]2CCC(=O)N3c2ccccc2)n1`, the INHIBITION came to 65.7%.
Consider `Cn1c(C(=O)NC(Cc2ccsc2)c2cccnc2)cc(=O)n(C)c1=O` (stereo unspecified), for which the INHIBITION amounted to -12.3%.
`CNS(=O)(=O)c1ccc(CNC(=O)Nc2cn[nH]c2)cc1`: the INHIBITION is 50.3%.
To `COCC(=O)N1CCC(c2cc3nc(C)cc(C(F)(F)F)n3n2)CC1` belongs 20.15%; to `COCCN(Cc1ccc(F)cc1Cl)C(=O)c1ccncc1`, 21%; to `CCOc1cccc(CNC(=O)c2cnn(CC)c2C(F)(F)F)c1`, -15.3%.
For `O=C(NCc1ccnc(OCC(F)(F)F)c1)NCC1CCCO1` (stereo unspecified), the INHIBITION was found to be -20.3%.
Under `CN(C)c1ncc(I)c(C2CCCN2S(C)(=O)=O)n1` (stereo unspecified) stands 7.19%; under `CCOc1ccc(Br)cc1-c1cc(N)[nH]n1`, -21.3%; under `Cn1cc(CN2CCO[C@@H]3CN(Cc4ccoc4)C[C@@H]3C2)cn1`, -18.4%.
To `CN(C)CCO[C@@H]1CC[C@H]2[C@H]1OCCN2C(=O)c1ccc(F)cc1` belongs 42.1%; to `COCCCNc1nc(CNC(=O)C2CCC2)cc(-c2ccco2)n1`, -3.34%; to `COCC(=O)NCc1cc(=O)n2c(n1)CN(CC1CCOC1)CCC2` (stereo unspecified), 37.5%.
As for `COc1cccc(CN2CCC3(CCN(c4ncc(F)cn4)CC3)C2)c1`, the INHIBITION was 46.7%.
To `Cc1ccc(C(=O)N2CC[C@H]3[C@H]2CCN3CC2CCOCC2)cn1` belongs 57.9%.
Turning to `CC(C)NC(=O)[C@H]1C[C@H]2CN(C(=O)NCc3ccccc3)C[C@@H]1O2`, the INHIBITION is listed as -43.8%.
Under `CC(CN1CCOCC1)NCc1nncn1C1CCCCC1` (stereo unspecified) stands 28.3%; under `NCC1CCC(C(NC(=O)c2ccccn2)c2ccccn2)CC1` (stereo unspecified), 24.4%; under `CCn1c(C2CCNCC2)nn(Cc2ccc(C(=O)NC)o2)c1=O`, 52.1%.
To `CN(C)c1nc(N)nc(CN2CCC(c3ccccc3)CC2)n1` belongs 67.8%; to `O=C(Cn1cc(-c2ccccc2)ncc1=O)Nc1ncc[nH]1`, 81%.
To `O=C(CO)N1CCC(CCc2ccnc(Nc3cnccn3)c2)CC1` belongs 36%.
On to `CCS(=O)(=O)NCC1OCCc2cn(CC3CCOCC3)nc21` (stereo unspecified), for which the INHIBITION turned out to be 66.8%.
For `CC(C)n1ccc(C(=O)N2CCCC(n3cncn3)C2)n1` (stereo unspecified), the INHIBITION amounted to 31.9%.
Under `Cc1cc(C)n(CCN2CCC(N(C)Cc3nnc(C)n3C)C2)n1` (stereo unspecified) stands 54.6%.
In the case of `CN(Cc1cc(C2CC2)[nH]n1)C(=O)c1cnn2ccn(C)c12`, the INHIBITION came to 14.9%.
Under `Cc1cc(C2CCCN(Cc3nc(Cc4ccccc4)no3)C2)n[nH]1` (stereo unspecified) stands 79.7%; under `Cc1cc(C)n(-c2ccc3nnc(C)n3n2)n1`, -14.9%; under `Cc1ncc(CO)c(CN2CCCC2c2nc3c(C)cccc3[nH]2)c1O` (stereo unspecified), -125%.
As for `CC(c1ccncc1)N(CCN(C)C)C(=O)Nc1ccc(Cl)c(Cl)c1` (stereo unspecified), the INHIBITION was -32.1%.
Under `O=C(CSCC1CC1)N1C[C@H]2CC[C@@H](C1)N(Cc1ccccn1)C2=O` stands 17%; under `Cc1ccc(C(=O)N2CCC3(CCN(Cc4ccccn4)C3=O)C2)cn1` (stereo unspecified), 22.5%; under `COCC1CN(Cc2ccsc2)Cc2nn(C)cc21` (stereo unspecified), 22.2%.
Regarding `CN(Cc1ccccn1)C(C(=O)O)c1ccc2c(c1)OCO2` (stereo unspecified), the INHIBITION worked out at 40.3%.
For `Cc1ccccc1CN1CCCC1c1cncc(Nc2nncs2)n1` (stereo unspecified), the INHIBITION was 22%.
With `Cc1cnn(CC2CN(Cc3nc4cccnc4[nH]3)CCO2)c1` (stereo unspecified), the INHIBITION turned out to be 45.1%.
To `O=c1[nH]c(COc2ccc(Cl)cc2)nc2c1CCNC2` belongs -9.66%; to `CC(CNC(=O)NCc1ccco1)N1CCc2sccc2C1` (stereo unspecified), -12.5%.
Consider `CN(C)CCn1ccnc1C1CCN(c2cc(N)nc(N)n2)CC1`, for which the INHIBITION stood at 50.5%.
Under `CCc1nnc2n1CCN(CC(O)CN1CCC(C)CC1)C2` (stereo unspecified) stands 30.3%; under `Cc1oc(-c2ccsc2)nc1CNCCn1cccn1`, 53.4%; under `O=S1(=O)C[C@@H]2[C@H](C1)N(Cc1cc(F)cc(F)c1)CCN2CCO`, 33.7%.
To `COC[C@H]1CC[C@H]2[C@H](CCN2C(=O)c2ccncc2F)O1` belongs 8.52%.
On to `O=C(CC1CCCCC1)N1CCC(c2ncc3c(n2)CCNC3)CC1`, for which the INHIBITION was determined as 47.2%.
Consider `Cc1cn(Cc2ccc(F)cc2)nc1N`, for which the INHIBITION was -46.4%.
Under `Cc1cc(CN(C)C(C(=O)O)c2cccc(C(F)(F)F)c2)on1` (stereo unspecified) stands -21.2%; under `Cc1nc(CN(Cc2cccs2)C2CCS(=O)(=O)C2)oc1C` (stereo unspecified), 19.5%.
With `CCn1ncc(Cn2cc(Cl)c(N)n2)c1C`, the INHIBITION came out at 51.5%.
To `Cc1cnn(CCC(=O)N2CCCC(c3nc(C)c(C)s3)C2)c1` (stereo unspecified) belongs -7.35%; to `Cc1ccc(CN(CCCn2ccnc2)Cc2ccccc2O)s1`, 54.4%; to `CC(C)CC(NC(=O)CSc1ccc(F)c(Cl)c1)C(=O)O` (stereo unspecified), 75.8%.
To `NC(=O)CN1CCCC(c2ccnc(Nc3ncccn3)c2)C1` (stereo unspecified) belongs 37.55%; to `O=C(NCC1CCOC1)Nc1ccc(Oc2ccc(F)cc2)nc1` (stereo unspecified), 3.67%; to `COc1c(C)cnc(CN2CCCC(Cn3nc(C)nc3C)C2)c1C` (stereo unspecified), -1.14%.
Under `COCC(=O)N1CCN(CC2CC2)c2ncccc2C1` stands -18.6%; under `O=C1NCCN1C1CCN(Cc2coc(-c3ccccc3)n2)CC1`, 33.3%; under `CC1CCN(CCCNS(=O)(=O)Cc2ccccc2F)CC1`, 26.9%.
Turning to `O=C(N[C@@H]1CN(Cc2c[nH]nc2-c2ccccc2)C[C@H]1O)c1cc[nH]n1`, the INHIBITION is -3.182%.
Under `CC(C)(C)c1nnc(CN(Cc2cccs2)CC2CCCO2)o1` (stereo unspecified) stands 44%.
To `Cn1cccc1C(=O)NC(C)(C(N)=O)c1cccc(C(F)(F)F)c1` (stereo unspecified) belongs 61.1%.
To `Fc1cccc(N2CCCC3(CN(Cc4ccccn4)CCO3)C2)c1` (stereo unspecified) belongs -9.42%; to `CN(C)CC1CN(Cc2ccc(-n3cccn3)cc2)CCO1` (stereo unspecified), 15.3%.
For the compound `CSCC(=O)N1CCc2c(cnc(C)c2-c2noc(-c3cc[nH]n3)n2)C1`, the INHIBITION is 12.1%.
